From the supplement of paper PMC11732987, “Enantioselective OTUD7B fragment discovery through chemoproteomics screening and high-throughput optimisation” (Communications Chemistry, 2025)

Key:
Experiment in all cases: log2 ratio of Biotin-Ahx-Ub-VS probe labelling (fragment/DMSO); higher = less target engagement (more negative = stronger competition), active = hit call of the paper (q ≤ 0.05, log2 ratio ≤ -1)
Conditions in all cases: compound concentration: 200 uM; treatment time: 3 h
USP19 = molecular target: T1, USP19 (UniProt O94966)
T1 sequence (whole entry): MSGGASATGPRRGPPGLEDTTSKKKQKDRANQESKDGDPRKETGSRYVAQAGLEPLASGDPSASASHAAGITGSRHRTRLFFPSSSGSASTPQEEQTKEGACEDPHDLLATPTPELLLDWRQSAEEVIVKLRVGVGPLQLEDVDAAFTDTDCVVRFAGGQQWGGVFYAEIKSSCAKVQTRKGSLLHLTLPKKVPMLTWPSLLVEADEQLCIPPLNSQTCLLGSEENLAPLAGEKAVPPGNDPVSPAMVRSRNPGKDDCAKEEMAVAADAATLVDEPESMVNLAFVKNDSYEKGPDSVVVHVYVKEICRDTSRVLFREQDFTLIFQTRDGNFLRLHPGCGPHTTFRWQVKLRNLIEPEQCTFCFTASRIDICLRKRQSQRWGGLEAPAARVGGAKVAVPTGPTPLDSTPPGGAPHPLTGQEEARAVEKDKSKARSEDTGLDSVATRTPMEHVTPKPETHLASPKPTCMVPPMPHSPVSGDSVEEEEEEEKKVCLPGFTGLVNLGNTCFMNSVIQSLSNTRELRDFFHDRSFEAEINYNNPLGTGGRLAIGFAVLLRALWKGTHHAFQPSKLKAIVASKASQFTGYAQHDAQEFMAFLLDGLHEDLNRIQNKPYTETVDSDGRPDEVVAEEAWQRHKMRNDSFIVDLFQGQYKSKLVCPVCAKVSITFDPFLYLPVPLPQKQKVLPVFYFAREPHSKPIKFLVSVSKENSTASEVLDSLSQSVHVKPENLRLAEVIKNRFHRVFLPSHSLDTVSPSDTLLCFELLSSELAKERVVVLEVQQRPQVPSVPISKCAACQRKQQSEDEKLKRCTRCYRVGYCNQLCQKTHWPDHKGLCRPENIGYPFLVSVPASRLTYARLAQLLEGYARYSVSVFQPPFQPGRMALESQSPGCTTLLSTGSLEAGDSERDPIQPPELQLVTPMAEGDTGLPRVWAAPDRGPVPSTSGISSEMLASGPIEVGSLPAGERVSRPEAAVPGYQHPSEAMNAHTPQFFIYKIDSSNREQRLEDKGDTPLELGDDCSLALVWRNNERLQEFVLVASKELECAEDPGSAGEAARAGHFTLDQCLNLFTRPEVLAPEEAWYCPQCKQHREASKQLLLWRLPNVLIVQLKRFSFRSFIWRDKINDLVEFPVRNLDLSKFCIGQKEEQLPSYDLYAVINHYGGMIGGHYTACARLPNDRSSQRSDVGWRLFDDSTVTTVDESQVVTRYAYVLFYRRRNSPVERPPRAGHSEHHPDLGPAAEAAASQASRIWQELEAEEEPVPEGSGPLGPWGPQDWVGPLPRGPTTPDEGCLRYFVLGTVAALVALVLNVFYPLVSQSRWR
Method in brief: (§1)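 Fragment (200 µM) or vehicle was incubated for 3 h with triplicate HEK293T lysate samples of 495 µg, which were then treated with Biotin-Ahx-Ub-VS at 0.5 µM final for 1 h. Labelled DUBs were enriched on NeutrAvidin, digested with LysC and trypsin, and analysed by diaPASEF LC-MS/MS. Values are average log2 fragment/vehicle ratios from an unpaired t-test on global-median-normalised Spectronaut label-free quantities, using proteins with ≥2 unique peptides.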

USP24 = USP24 (UniProt Q9UPU5)
Method in brief: as §1

USP25 = molecular target: T2, USP25 (UniProt Q9UHP3)
T2 sequence (whole entry): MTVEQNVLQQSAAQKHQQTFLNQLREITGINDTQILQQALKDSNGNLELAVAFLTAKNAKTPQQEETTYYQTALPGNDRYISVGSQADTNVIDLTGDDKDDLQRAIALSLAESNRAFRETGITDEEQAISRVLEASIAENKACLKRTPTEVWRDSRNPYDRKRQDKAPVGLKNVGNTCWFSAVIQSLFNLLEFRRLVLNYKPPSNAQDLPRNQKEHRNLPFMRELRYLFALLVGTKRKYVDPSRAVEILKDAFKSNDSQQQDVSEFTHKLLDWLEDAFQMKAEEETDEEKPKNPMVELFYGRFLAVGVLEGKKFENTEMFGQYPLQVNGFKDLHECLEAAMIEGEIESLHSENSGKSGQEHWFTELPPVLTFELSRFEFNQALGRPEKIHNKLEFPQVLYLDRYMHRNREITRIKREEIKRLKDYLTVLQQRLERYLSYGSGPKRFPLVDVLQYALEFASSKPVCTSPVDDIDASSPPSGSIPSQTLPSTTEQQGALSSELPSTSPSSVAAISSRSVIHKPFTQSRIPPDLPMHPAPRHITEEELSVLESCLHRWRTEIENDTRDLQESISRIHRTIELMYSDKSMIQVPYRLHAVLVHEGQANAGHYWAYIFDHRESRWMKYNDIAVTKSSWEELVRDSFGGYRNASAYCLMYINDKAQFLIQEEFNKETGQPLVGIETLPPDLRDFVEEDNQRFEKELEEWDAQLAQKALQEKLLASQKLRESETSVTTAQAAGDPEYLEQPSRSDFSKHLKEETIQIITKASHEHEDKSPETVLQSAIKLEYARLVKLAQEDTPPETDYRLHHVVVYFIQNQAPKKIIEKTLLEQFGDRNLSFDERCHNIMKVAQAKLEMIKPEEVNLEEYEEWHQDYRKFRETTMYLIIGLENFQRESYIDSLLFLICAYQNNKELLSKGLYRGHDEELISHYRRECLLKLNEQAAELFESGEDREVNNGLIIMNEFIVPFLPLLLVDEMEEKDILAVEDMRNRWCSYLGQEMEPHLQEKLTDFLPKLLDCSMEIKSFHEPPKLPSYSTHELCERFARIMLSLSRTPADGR
Method in brief: as §1

USP28 = molecular target: T3, USP28 (UniProt Q96RU2)
T3 sequence (whole entry): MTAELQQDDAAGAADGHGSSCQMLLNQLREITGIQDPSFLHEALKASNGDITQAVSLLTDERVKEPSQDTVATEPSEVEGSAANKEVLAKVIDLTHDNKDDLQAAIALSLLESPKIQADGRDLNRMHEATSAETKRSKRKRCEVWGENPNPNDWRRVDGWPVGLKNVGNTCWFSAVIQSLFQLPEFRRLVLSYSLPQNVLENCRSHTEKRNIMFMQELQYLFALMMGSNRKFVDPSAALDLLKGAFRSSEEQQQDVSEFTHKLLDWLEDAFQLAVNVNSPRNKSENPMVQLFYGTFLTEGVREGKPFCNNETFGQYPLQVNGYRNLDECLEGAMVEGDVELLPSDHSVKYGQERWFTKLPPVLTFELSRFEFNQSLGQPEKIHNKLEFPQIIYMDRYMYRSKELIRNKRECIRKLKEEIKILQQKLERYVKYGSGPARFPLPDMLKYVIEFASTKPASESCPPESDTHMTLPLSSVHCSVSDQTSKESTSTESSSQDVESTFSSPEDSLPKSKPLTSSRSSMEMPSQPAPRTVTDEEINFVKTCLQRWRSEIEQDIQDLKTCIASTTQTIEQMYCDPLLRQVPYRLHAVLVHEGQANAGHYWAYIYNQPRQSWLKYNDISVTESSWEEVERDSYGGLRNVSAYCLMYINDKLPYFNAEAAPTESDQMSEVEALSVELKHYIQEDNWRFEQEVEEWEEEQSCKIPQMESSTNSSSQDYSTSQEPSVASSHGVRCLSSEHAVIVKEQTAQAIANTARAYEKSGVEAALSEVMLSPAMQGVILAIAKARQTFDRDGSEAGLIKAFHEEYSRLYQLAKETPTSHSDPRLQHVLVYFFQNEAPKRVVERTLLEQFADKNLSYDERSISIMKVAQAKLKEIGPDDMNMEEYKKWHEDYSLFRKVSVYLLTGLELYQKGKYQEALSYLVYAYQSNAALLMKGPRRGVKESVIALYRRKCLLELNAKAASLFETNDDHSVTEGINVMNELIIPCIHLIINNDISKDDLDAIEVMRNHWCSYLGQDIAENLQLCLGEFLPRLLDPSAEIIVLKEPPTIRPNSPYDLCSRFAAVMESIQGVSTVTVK
Method in brief: as §1

Measured: log2 ratio of Biotin-Ahx-Ub-VS probe labelling

Sequence of USP24 (Q9UPU5 whole entry): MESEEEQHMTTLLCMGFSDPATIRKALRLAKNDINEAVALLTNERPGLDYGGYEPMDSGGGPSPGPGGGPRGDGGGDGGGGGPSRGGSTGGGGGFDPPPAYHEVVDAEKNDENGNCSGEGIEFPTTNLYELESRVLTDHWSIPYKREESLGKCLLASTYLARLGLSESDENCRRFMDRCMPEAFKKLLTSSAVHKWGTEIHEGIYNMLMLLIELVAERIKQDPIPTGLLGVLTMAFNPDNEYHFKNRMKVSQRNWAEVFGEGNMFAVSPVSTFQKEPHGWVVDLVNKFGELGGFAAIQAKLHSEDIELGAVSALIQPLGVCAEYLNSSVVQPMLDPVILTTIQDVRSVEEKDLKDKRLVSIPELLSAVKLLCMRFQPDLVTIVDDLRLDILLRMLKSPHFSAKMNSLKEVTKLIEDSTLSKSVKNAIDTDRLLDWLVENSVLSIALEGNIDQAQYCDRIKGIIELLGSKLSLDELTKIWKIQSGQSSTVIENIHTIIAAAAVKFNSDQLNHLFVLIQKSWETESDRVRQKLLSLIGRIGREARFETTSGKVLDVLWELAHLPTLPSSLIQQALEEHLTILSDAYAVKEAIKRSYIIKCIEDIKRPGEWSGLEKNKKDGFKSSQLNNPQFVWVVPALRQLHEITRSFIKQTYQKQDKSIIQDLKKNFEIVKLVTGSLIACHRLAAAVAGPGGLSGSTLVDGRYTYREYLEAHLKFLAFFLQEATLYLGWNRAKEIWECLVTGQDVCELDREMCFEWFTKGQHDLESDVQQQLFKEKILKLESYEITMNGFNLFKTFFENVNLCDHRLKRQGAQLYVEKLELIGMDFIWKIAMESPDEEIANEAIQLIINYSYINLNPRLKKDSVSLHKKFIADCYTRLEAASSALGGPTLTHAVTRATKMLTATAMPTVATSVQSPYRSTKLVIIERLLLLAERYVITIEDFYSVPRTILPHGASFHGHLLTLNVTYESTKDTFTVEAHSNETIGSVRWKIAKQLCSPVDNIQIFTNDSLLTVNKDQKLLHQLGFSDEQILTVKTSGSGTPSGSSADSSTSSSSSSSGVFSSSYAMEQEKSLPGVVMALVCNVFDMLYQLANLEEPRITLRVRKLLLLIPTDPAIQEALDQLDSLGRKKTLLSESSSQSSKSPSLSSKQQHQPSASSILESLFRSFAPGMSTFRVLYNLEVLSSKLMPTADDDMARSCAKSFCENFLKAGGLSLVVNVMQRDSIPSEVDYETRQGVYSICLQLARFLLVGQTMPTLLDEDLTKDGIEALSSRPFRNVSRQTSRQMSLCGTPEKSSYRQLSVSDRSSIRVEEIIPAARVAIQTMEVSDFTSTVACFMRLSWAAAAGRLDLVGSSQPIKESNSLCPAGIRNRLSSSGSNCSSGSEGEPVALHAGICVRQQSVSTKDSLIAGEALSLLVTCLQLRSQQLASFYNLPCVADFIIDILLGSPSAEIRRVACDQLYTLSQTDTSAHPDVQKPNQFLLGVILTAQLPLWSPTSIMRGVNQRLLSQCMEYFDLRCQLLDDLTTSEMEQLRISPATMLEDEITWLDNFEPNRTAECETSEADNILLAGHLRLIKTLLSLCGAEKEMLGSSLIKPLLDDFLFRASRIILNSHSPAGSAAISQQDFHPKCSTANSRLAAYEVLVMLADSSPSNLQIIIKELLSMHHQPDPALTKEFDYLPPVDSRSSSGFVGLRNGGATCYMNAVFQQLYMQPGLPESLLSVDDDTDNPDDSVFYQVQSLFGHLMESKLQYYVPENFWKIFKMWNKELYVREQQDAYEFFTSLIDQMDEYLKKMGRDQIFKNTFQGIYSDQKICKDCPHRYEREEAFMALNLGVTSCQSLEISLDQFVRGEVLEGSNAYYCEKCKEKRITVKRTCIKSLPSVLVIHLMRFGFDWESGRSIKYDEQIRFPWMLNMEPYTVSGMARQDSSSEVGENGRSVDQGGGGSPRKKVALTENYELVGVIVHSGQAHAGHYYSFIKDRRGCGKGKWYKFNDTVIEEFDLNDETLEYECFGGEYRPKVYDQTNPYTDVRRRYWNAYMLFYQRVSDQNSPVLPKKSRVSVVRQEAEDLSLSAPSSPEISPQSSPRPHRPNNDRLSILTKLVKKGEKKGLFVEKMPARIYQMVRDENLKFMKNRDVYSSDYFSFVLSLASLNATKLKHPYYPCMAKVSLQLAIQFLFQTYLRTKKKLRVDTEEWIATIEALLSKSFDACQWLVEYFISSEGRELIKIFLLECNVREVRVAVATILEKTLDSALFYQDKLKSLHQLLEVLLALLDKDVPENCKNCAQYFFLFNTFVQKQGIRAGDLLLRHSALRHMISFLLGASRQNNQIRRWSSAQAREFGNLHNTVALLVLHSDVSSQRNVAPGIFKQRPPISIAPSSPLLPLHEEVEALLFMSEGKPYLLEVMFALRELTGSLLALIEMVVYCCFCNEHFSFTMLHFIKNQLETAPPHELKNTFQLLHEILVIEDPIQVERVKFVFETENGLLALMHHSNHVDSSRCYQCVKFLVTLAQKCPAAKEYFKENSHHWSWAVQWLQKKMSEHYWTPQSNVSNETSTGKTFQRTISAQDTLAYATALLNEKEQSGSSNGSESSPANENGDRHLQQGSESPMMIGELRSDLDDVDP

O=C(CCl)N1CCCCCC1c1ncon1 (centres undefined)
inactive: USP19 -0.0696 | USP24 -0.257 | USP25 -0.435 | USP28 -0.35
